Screening results from PubChem BioAssay.
Most compounds without a hit are left out; they make up all but 8.1% or so of the library.
KB-3-1 tox: KB-3-1 parental cell cytotoxicity | KB-3-1 viability, CellTiter-Glo ATP luminescence, 72 h | AID 1347075 | actives 1.4% (n = 400,000) | Potency, µM (titrated, usually from 46.1 µM), actives largely listed as cytotoxic; note: nearly all actives have a fitted effect of over 60% in size
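Using CellTiter-Glo luminescence, growth of non-resistant KB-3-1 adenocarcinoma cells is assessed 72 h after pin-tool compound addition at 37 °C. Normalized responses across the concentration series yield fitted curves.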
KB-V1 MDR tox: kills drug-selected multidrug resistant KB-V1 cells; KB-V1 MDR cells viability, CellTiter-Glo, 72 h; actives 3.4% (n = 400,000); Potency, µM (highest dose often 46.1 µM), most hits filed as cytotoxic; note: nearly all actives have a fitted effect of over 60% in size
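Cells of the MDR subline KB-V1 are plated, dosed with compound at multiple concentrations, and incubated 72 h at 37 degrees C; CellTiter-Glo is then added and luminescence read after 10 min.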
ELG1 repair inh: inhibitors of ELG1-dependent DNA repair in HEK293T cells. HEK293T ELG1-luciferase reporter, luminescence, 16 h; DNA damage induced by 5-fluorouridine. Potency, µM (top dose mostly 46.1 µM), hits mostly inhibitors. actives 2.3% (n = 330,000). AID 504467; note: nearly all actives have a fitted effect of over 55% in size
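HEK293T cells expressing luciferase-tagged ELG1 (2,000/well) received 5-Fluorouridine plus compound or DMSO for 16 hr at 37 °C. Luciferase was read by ONE-Glo luminescence after 30 min at room temperature.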
SW480 rereplic: DNA re-replication induction in SW480 cells; SW480 DNA re-replication, Hoechst DNA content imaging, 48 h; Potency, µM (highest dose often 46.1 µM), hits mostly activators; actives 1.8% (n = 340,000); note: nearly all actives have a fitted effect of over 55% in size
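Cells (250 per well) received 23 nL compound or DMSO by pin tool and were kept 48 hr at 37 C, 5% CO2. Nuclei were then stained with Hoechst for 40 min and scanned for DNA content.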
MCF10A rerep: induces DNA re-replication in MCF 10a normal breast cells; MCF 10A DNA re-replication, Hoechst nuclear intensity, 48 h; Potency, µM (highest dose often 46.1 µM), hits mostly activators; actives 2.9% (n = 350,000); note: nearly all actives have a fitted effect of over 50% in size
Of the large screens only hits and unclear results are named; the others gave an inactive call. Calls come from the whole dose curve; as a rule, active = well fitted curve in the direction sought with a large enough effect; inconclusive = small, poorly fitted or top-dose-only effect, or another doubt; inactive = no such curve, though single readings can be large; an effect the other way counts as inactive or inconclusive.

CCc1ccccc1NC(=O)CSc1nc2n[nH]c(C)c2c(=N)n1-c1ccc(OC)cc1	none
Cc1ccc(C2CC2c2n[nH]c(=S)n2-c2cccc(Cl)c2)cc1 (stereo unspecified)	MCF10A rerep 23µM
CCCCCOc1ccc(CN2CCOCC2)cc1Cl	ELG1 repair inh inconclusive
Cc1ccc(NS(=O)(=O)c2ccc3c(c2)CCCN3C(=O)C2CCC2)cc1Cl	KB-3-1 tox inconclusive (no result: ELG1 repair inh, SW480 rereplic, MCF10A rerep)
CC1(C)CC(=O)C2=C(C1)OC1=C(C(=O)CC(C)(C)C1)C2c1ccc(O)cc1O	ELG1 repair inh inconclusive, SW480 rereplic 3.16µM, MCF10A rerep inconclusive
C[C@]12CC[C@H]3c4ccc(O)cc4CC[C@@H]3[C@H]1CC[C@@H]2OP(=O)(O)O	none (no result: KB-3-1 tox, KB-V1 MDR tox, ELG1 repair inh)
COc1cc(-c2nc(-c3ccc(NC(=O)c4ccc5c(c4)OCO5)cc3)no2)cc(OC)c1OC	ELG1 repair inh inconclusive, SW480 rereplic inconclusive, MCF10A rerep 9.2µM
COCCN(C(=O)CCCC(=O)Nc1ccccn1)C(C(=O)NC1CCCCC1)c1ccc(C)cc1 (stereo unspecified)	none
COc1ccc(Cl)cc1NC(=O)c1nnn(CC(=O)Nc2ccc(OC)c(OC)c2)c1N	none
COc1cc(-c2nnn(Cc3ccccc3C)n2)cc(OC)c1OC	ELG1 repair inh 23.1µM
COc1ccc(-n2c(CN3CCN(c4ccccc4)CC3)nc3ccc([N+](=O)[O-])cc3c2=O)c(OC)c1	none
Cc1nn2c(N3CCN(C)CC3)c3c(nc2c1-c1ccccc1)CCCC3	MCF10A rerep inconclusive
O=S(=O)(NCCc1csc(-c2cccnc2)n1)c1cccc(F)c1	KB-V1 MDR tox inconclusive
Cc1cc2cc(CN(Cc3ccc4c(c3)OCO4)Cc3nnnn3C3CCCC3)c(=O)[nH]c2cc1C	KB-V1 MDR tox inconclusive, ELG1 repair inh inconclusive
Cc1ccc(C)c(OCc2nnc(N)s2)c1	ELG1 repair inh inconclusive, SW480 rereplic 0.73µM, MCF10A rerep inconclusive
COc1cccc(NC(=O)CN2CCCCCC2)c1	ELG1 repair inh inconclusive
CSc1nc(Oc2ccc3ccccc3c2)c2sccc2n1	KB-3-1 tox 5.2µM, KB-V1 MDR tox inconclusive, SW480 rereplic 21µM, MCF10A rerep inconclusive
COc1cccc2sc(=NC(=O)CS(=O)(=O)c3ccccc3)n(C)c12	none (no result: ELG1 repair inh, SW480 rereplic, MCF10A rerep)
COC(=O)C1=C(C)NC(=S)NC1c1sccc1C (stereo unspecified)	none
O=C(Nc1nc(-c2ccc3c(c2)OCO3)cs1)C1CC1	ELG1 repair inh inconclusive
Fc1cccc2sc(Nc3nc4ccccc4s3)nc12	KB-V1 MDR tox 21µM, ELG1 repair inh inconclusive, MCF10A rerep inconclusive
O=c1nc(/C=C/c2cc([N+](=O)[O-])ccc2Cl)cc(C(F)(F)F)[nH]1	KB-V1 MDR tox inconclusive, ELG1 repair inh inconclusive, MCF10A rerep 3.3µM
Cc1nc2cc(F)ccc2n1C1CCN(C(=O)c2ccc(F)cc2F)CC1	ELG1 repair inh 9.2µM
CCOc1ccc(-c2cc(CCCC(=O)NCc3cccnc3)no2)cc1	ELG1 repair inh inconclusive
O=C(CSc1nc(-c2ccco2)cc(C(F)(F)F)n1)Nc1ccc(C(=O)N2CCCCC2)cc1	ELG1 repair inh 4.6µM
Cc1nn(Cc2ccc(C(=O)Nc3ccccc3C(F)(F)F)o2)c(C)c1Br	KB-3-1 tox inconclusive, ELG1 repair inh inconclusive, MCF10A rerep inconclusive
Nc1nc2nc(-c3ccc(Cl)cc3)cc(C(F)(F)F)n2n1	ELG1 repair inh inconclusive, SW480 rereplic 13µM, MCF10A rerep inconclusive
CC(C)(C)OC(=O)NCCCC[C@H](NC(=O)c1[nH]cnc1C(=O)N[C@@H](Cc1ccccc1)C(=O)OC(C)(C)C)C(=O)OC(C)(C)C	KB-3-1 tox inconclusive, ELG1 repair inh inconclusive
C[C@@]12C(=O)OC(=O)[C@]1(C)C1CCC2O1	KB-3-1 tox inconclusive, KB-V1 MDR tox 5.8µM, ELG1 repair inh inconclusive, SW480 rereplic inconclusive
COc1ccc(Cl)cc1Nc1cc(C)nc2ccccc12	KB-3-1 tox inconclusive, KB-V1 MDR tox inconclusive, MCF10A rerep inconclusive (no result: ELG1 repair inh)
CCCCCCCCCCCCCCCC[n+]1ccc(C)cc1	KB-3-1 tox 1.6µM, KB-V1 MDR tox inconclusive (no result: ELG1 repair inh, SW480 rereplic, MCF10A rerep)
O=C(Cc1cccc2ccccc12)NN1C(=O)/C(=C\c2cccnc2)SC1=S	none
OCCN1CCN(c2ncnc3c2ncn3[C@H]2CN(Cc3ccc(-c4ccccc4)cc3)C[C@@H](CO)O2)CC1	none (no result: ELG1 repair inh, SW480 rereplic, MCF10A rerep)
Cc1ccccc1N=Cc1cccc(O)c1O	KB-V1 MDR tox inconclusive, SW480 rereplic 6.5µM, MCF10A rerep inconclusive
COC(=O)C1=C(C)N(Cc2ccc(OC)cc2)C(=O)/C1=C\c1ccco1	ELG1 repair inh 18µM
COc1ccc(CC(=O)NNC(=O)c2ccc(Br)o2)cc1	none
O=C(CC1C(=O)NCCN1Cc1cccc(Oc2ccccc2)c1)NCCc1cnccn1 (stereo unspecified)	SW480 rereplic 3.3µM
Cn1cccc1C(=O)Nc1nc(-c2ccccn2)cs1	KB-3-1 tox 10µM, KB-V1 MDR tox inconclusive, ELG1 repair inh inconclusive, SW480 rereplic inconclusive
COC(=O)C(NNc1ccccc1)(NC(=O)c1ccc(F)cc1)C(F)(F)F (stereo unspecified)	KB-3-1 tox inconclusive, KB-V1 MDR tox 23µM
COc1cc(-c2nnc(COC(=O)CSCC(=O)Nc3cc(C)on3)o2)cc(OC)c1OC	none
Cn1cccc1Cc1nnc(SCC(=O)Nc2cccc(F)c2)n1-c1ccc(F)cc1	none
C=C(C)c1cccc(C(C)(C)NC(=O)Nc2ccc(C(C)=O)cc2)c1	KB-V1 MDR tox 18µM, SW480 rereplic inconclusive, MCF10A rerep inconclusive
CCN(CC)c1ccc(-c2nc3cnccn3c2NC2CCCC2)cc1	KB-3-1 tox inconclusive, SW480 rereplic 21µM, MCF10A rerep 16µM
COc1cc(CNC(=O)c2ccc3nc(Cc4ccccc4)oc3c2)cc(OC)c1OC	KB-3-1 tox 25.9µM (no result: ELG1 repair inh, SW480 rereplic, MCF10A rerep)
CCOC(=O)c1[nH]c(C)c(C(=O)OCC(=O)NCc2ccc(OC)c(OC)c2)c1C	ELG1 repair inh 11.2µM
O=C(Cc1c(O)c2ccccc2[nH]c1=O)NC1CCCCCCC1	none
COc1ccc(CCNC(=O)C(=O)NCc2ccc(C)cc2)cc1OC	KB-V1 MDR tox 20.6µM
Cc1cccc(C)c1NC(=O)C1(C)CN(S(C)(=O)=O)CC(=O)N1CCc1ccccc1F (stereo unspecified)	KB-V1 MDR tox inconclusive (no result: ELG1 repair inh, SW480 rereplic, MCF10A rerep)
CC1CN(S(=O)(=O)c2ccc(C(=O)Nc3nnc(-c4ccc5c(c4)CCCC5)o3)cc2)CC(C)O1 (stereo unspecified)	KB-3-1 tox inconclusive, ELG1 repair inh 2.59µM
